# Test results from PubChem BioAssay AID1159580 (chemical genetic matrix, 2015).
# Among all 5,500 compounds or so, about 2,000 (36%) were called active. Roughly 18% stayed inconclusive and do not appear here. The list shows a part of the results. A number with no mark means an inactive call. Cut-off read from the data, not from the text of the source: active = normalized growth mostly below about 0.91 (no sharp cut-off); inconclusive = no clear call, values can overlap the other calls; inactive = mostly above about 0.92.
# Assay: chemical genetic growth profiling, strain panel (AID 1159580);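 note: tested at 20 µM; growth read once vehicle control cultures reached saturation at 30 °C; 1 = growth at the plate median or of vehicle wells; lower values mean less growth of the strain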
# Details: growth OD
compound,measurement,setting,value
COc1cc2c(cc1OC)[C@@H]1C(=O)c3ccc4c(c3O[C@@H]1CO2)CC(C(C)C)O4 (stereo partly drawn),normalized growth,"S. cerevisiae deletion strains, locus YKL009W, strain mrt4, hits give low values",1.01
same,normalized growth,"S. cerevisiae deletion strains, locus YKL068W, hits give low values",0.999
same,normalized growth,"S. cerevisiae deletion strains, locus YKL085W, strain MDH1 (second series), hits give low values",0.999
same,normalized growth,"S. cerevisiae deletion strains, locus YKL085W, strain MDH1, hits give low values",0.999
same,normalized growth,"S. cerevisiae deletion strains, locus YKL160W, strain elf1, hits give low values",0.978
same,normalized growth,"S. cerevisiae deletion strains, locus YKL190W, strain CNB1, hits give low values",0.998
same,normalized growth,"S. cerevisiae deletion strains, locus YKR001C, strain vps1, hits give low values",0.849 (active)
same,normalized growth,"S. cerevisiae deletion strains, locus YKR026C, strain gcn3, hits give low values",0.991
same,normalized growth,"S. cerevisiae deletion strains, locus YKR091W, strain srl3, hits give low values",0.997
same,normalized growth,"S. cerevisiae deletion strains, locus YLL001W, strain dnm1, hits give low values",0.943
same,normalized growth,"S. cerevisiae deletion strains, locus YLL026W, hits give low values",0.98
same,normalized growth,"S. cerevisiae deletion strains, locus YLL041C, strain sdh2, hits give low values",1
same,normalized growth,"S. cerevisiae deletion strains, locus YLR027C, strain aat2, hits give low values",0.935
same,normalized growth,"S. cerevisiae deletion strains, locus YLR039C, strain RIC1, hits give low values",0.849
same,normalized growth,"S. cerevisiae deletion strains, locus YLR058C, strain SHM2, hits give low values",0.987
same,normalized growth,"S. cerevisiae deletion strains, locus YLR102C, strain apc9, hits give low values",1.01
same,normalized growth,"S. cerevisiae deletion strains, locus YLR113W, strain HOG1, hits give low values",1.02
same,normalized growth,"S. cerevisiae deletion strains, locus YLR221C, strain rsa3, hits give low values",0.966
same,normalized growth,"S. cerevisiae deletion strains, locus YLR258W, strain gsy2, hits give low values",0.985
same,normalized growth,"S. cerevisiae deletion strains, locus YLR262C, strain YPT6 (second series), hits give low values",0.897
same,normalized growth,"S. cerevisiae deletion strains, locus YLR262C, strain YPT6, hits give low values",0.822
same,normalized growth,"S. cerevisiae deletion strains, locus YLR268W, strain sec22, hits give low values",0.976
same,normalized growth,"S. cerevisiae deletion strains, locus YLR320W, strain mms22, hits give low values",0.923
same,normalized growth,"S. cerevisiae deletion strains, locus YLR330W, strain CHS5, hits give low values",1
same,normalized growth,"S. cerevisiae deletion strains, locus YLR342W, strain FKS1 (second series), hits give low values",0.999
same,normalized growth,"S. cerevisiae deletion strains, locus YLR342W, strain FKS1, hits give low values",0.975
same,normalized growth,"S. cerevisiae deletion strains, locus YLR357W, strain rsc2, hits give low values",0.958
same,normalized growth,"S. cerevisiae deletion strains, locus YLR370C, strain arc18, hits give low values",0.984
same,normalized growth,"S. cerevisiae deletion strains, locus YLR371W, strain rom2, hits give low values",1
same,normalized growth,"S. cerevisiae deletion strains, locus YLR384C, strain iki3, hits give low values",0.981
same,normalized growth,"S. cerevisiae deletion strains, locus YLR418C, strain cdc73, hits give low values",0.921
same,normalized growth,"S. cerevisiae deletion strains, locus YML016C, strain PPZ1, hits give low values",1
same,normalized growth,"S. cerevisiae deletion strains, locus YML032C, strain rad52, hits give low values",1
same,normalized growth,"S. cerevisiae deletion strains, locus YML120C, strain ndi1, hits give low values",0.986
same,normalized growth,"S. cerevisiae deletion strains, locus YML124C, strain tub3, hits give low values",0.999
same,normalized growth,"S. cerevisiae deletion strains, locus YMR058W, strain fet3, hits give low values",0.983
same,normalized growth,"S. cerevisiae deletion strains, locus YMR078C, strain ctf18, hits give low values",0.996
same,normalized growth,"S. cerevisiae deletion strains, locus YMR125W, strain sto1, hits give low values",0.99
same,normalized growth,"S. cerevisiae deletion strains, locus YMR129W, hits give low values",0.979
same,normalized growth,"S. cerevisiae deletion strains, locus YMR205C, strain PFK2, hits give low values",0.924
same,normalized growth,"S. cerevisiae deletion strains, locus YMR223W, strain ubp8, hits give low values",1
same,normalized growth,"S. cerevisiae deletion strains, locus YMR231W, strain pep5, hits give low values",0.992
same,normalized growth,"S. cerevisiae deletion strains, locus YMR263W, strain SAP30, hits give low values",1
same,normalized growth,"S. cerevisiae deletion strains, locus YMR307W, strain GAS1, hits give low values",0.872
same,normalized growth,"S. cerevisiae deletion strains, locus YNL067W, strain RPL9B, hits give low values",0.993
same,normalized growth,"S. cerevisiae deletion strains, locus YNL071W, strain lat1, hits give low values",0.93
same,normalized growth,"S. cerevisiae deletion strains, locus YNL183C, strain NPR1, hits give low values",0.983
same,normalized growth,"S. cerevisiae deletion strains, locus YNL209W, strain ssb2, hits give low values",0.995
same,normalized growth,"S. cerevisiae deletion strains, locus YNL233W, strain BNI4, hits give low values",0.986
same,normalized growth,"S. cerevisiae deletion strains, locus YNL248C, strain rpa49, hits give low values",0.98
same,normalized growth,"S. cerevisiae deletion strains, locus YNL250W, strain rad50, hits give low values",1
same,normalized growth,"S. cerevisiae deletion strains, locus YNL271C, strain bni1, hits give low values",1.02
same,normalized growth,"S. cerevisiae deletion strains, locus YNL298W, strain CLA4, hits give low values",1.01
same,normalized growth,"S. cerevisiae deletion strains, locus YNL307C, strain MCK1, hits give low values",0.986
same,normalized growth,"S. cerevisiae deletion strains, locus YNL322C, strain KRE1 (second series), hits give low values",0.985
same,normalized growth,"S. cerevisiae deletion strains, locus YNR049C, strain mso1, hits give low values",0.997
same,normalized growth,"S. cerevisiae deletion strains, locus YNR052C, strain pop2, hits give low values",1.01
same,normalized growth,"S. cerevisiae deletion strains, locus YOL006C, strain TOP1, hits give low values",0.897
same,normalized growth,"S. cerevisiae deletion strains, locus YOL012C, strain htz1",1.16
same,normalized growth,"S. cerevisiae deletion strains, locus YOL147C, strain pex11, hits give low values",0.999
same,normalized growth,"S. cerevisiae deletion strains, locus YOR001W, strain rrp6, hits give low values",0.966
same,normalized growth,"S. cerevisiae deletion strains, locus YOR061W, strain CKA2, hits give low values",0.998
same,normalized growth,"S. cerevisiae deletion strains, locus YOR069W, strain VPS5, hits give low values",1.01
same,normalized growth,"S. cerevisiae deletion strains, locus YOR070C, strain gyp1, hits give low values",0.961
same,normalized growth,"S. cerevisiae deletion strains, locus YOR080W, strain dia2, hits give low values",0.974
same,normalized growth,"S. cerevisiae deletion strains, locus YOR083W, strain WHI5, hits give low values",0.98
same,normalized growth,"S. cerevisiae deletion strains, locus YOR106W, strain vam3, hits give low values",1.02
same,normalized growth,"S. cerevisiae deletion strains, locus YOR136W, strain idh2, hits give low values",1
same,normalized growth,"S. cerevisiae deletion strains, locus YOR144C, strain elg1, hits give low values",0.992
same,normalized growth,"S. cerevisiae deletion strains, locus YOR184W, strain ser1, hits give low values",0.925
same,normalized growth,"S. cerevisiae deletion strains, locus YOR231W, strain MKK1, hits give low values",1.05
same,normalized growth,"S. cerevisiae deletion strains, locus YOR265W, strain rbl2, hits give low values",0.989
same,normalized growth,"S. cerevisiae deletion strains, locus YOR270C, strain vph1, hits give low values",0.939
same,normalized growth,"S. cerevisiae deletion strains, locus YOR290C, strain snf2, hits give low values",0.989
same,normalized growth,"S. cerevisiae deletion strains, locus YOR316C, strain cot1, hits give low values",0.999
same,normalized growth,"S. cerevisiae deletion strains, locus YPL051W, strain arl3, hits give low values",0.941
same,normalized growth,"S. cerevisiae deletion strains, locus YPL055C, strain LGE1, hits give low values",0.929
same,normalized growth,"S. cerevisiae deletion strains, locus YPL078C, strain atp4, hits give low values",0.982
same,normalized growth,"S. cerevisiae deletion strains, locus YPL106C, strain sse1, hits give low values",1
same,normalized growth,"S. cerevisiae deletion strains, locus YPL240C, strain hsp82, hits give low values",1.01
same,normalized growth,"S. cerevisiae deletion strains, locus YPL241C, strain CIN2, hits give low values",1
same,normalized growth,"S. cerevisiae deletion strains, locus YPL256C, strain CLN2, hits give low values",1.05
same,normalized growth,"S. cerevisiae deletion strains, locus YPR119W, strain clb2, hits give low values",1
same,normalized growth,"S. cerevisiae deletion strains, locus YPR141C, strain kar3, hits give low values",1
same,normalized growth,"S. cerevisiae deletion strains, locus YPR163C, strain tif3, hits give low values",1.01
same,normalized growth,"S. cerevisiae deletion strains, locus YPR167C, strain met16, hits give low values",1
same,normalized growth,"S. cerevisiae deletion strains, strain wtn01, hits give low values",1.01
same,normalized growth,"S. cerevisiae strains, strain wild type, hits give low values",0.987
